These results are taken from PubChem BioAssay AID1572 (National Center for Advancing Translational Sciences (NCATS), 2009).

Results filed as inconclusive are left out. Where a call stands in place of a potency, no number is given. Activity calls are given as the source filed them. Calls come from the whole dose curve; as a rule, active = well fitted curve in either direction with a large enough effect; inconclusive = small, poorly fitted or top-dose-only effect; inactive = flat fitted curve, though single readings scatter.

This assay can be described thus: Total Fluorescence Confirmation Counterscreen for Inhibitors of the Interaction of Thyroid Hormone Receptor and Steroid Receptor Coregulator 2. The note with it: Texas Red total fluorescence, TRbeta/SRC2 FP artifact counterscreen; series mostly up to 92.2 µM. The method in brief:
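Flags fluorescent or light-absorbing compounds: after 5 hr at ambient temperature, 0.6 uM TRbeta LBD plus 20 nM SRC2 Texas Red (1uM T3, 5% DMSO) read at 555/632 nm; TF = S + 2P from parallel and perpendicular channels.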

Consider `CCC(NC(=O)Nc1ccc(O)cc1)(C(F)(F)F)C(F)(F)F`, for which the Potency result is “inactive”. Regarding `Cc1cc2ccccc2n1CCNC(=O)C(C)Oc1ccccc1` (stereo unspecified), the Potency entry was “inactive”.

As for `Nc1cc(-c2ccccc2)c[nH]c1=O`, the Potency result was “inactive”. `C=CCSc1nnc2n(-c3ccccc3OC)c(=O)c3c4c(sc3n12)CCC4`: the Potency result is “inactive”. Regarding `Cc1cccc(Cn2c(C(=O)OC(C)C)cc3c2ccn3C)c1`, the Potency entry is “inactive”. The entry for `CN1c2ccccc2C(C)(C)C12C=Nc1c(ccc3ccccc13)O2` (stereo unspecified) is “inactive”.
